# ChEMBL document CHEMBL4513216, “Probing the Open Global Health Chemical Diversity Library for Multistage-Active Starting Points for Next-Generation Antimalarials” (ACS Infect Dis, 2020)
# The campaign covered roughly 69,000 compounds. About 8,600 (12%) showed an effect of 50% or more. Only a selection was taken, and strong results are over-represented in it overall.
# System: Plasmodium berghei
# Assay: Screen against P. berghei liver stage (PbLuc), transformed with Luciferase, at 10uM
# Type: functional, HepG2
# Conditions: tested at 10 uM
row,SMILES,INHIBITION [%]
1,CNc1nc2cn(C3CCCC3)c(=O)c-2c[nH]1,-24.5
2,Cc1noc(C)c1CN1CCO[C@H]2CN(C(=O)C3CCOCC3)C[C@H]21,29.4
3,Cc1cccnc1CN1CC[C@H](Oc2cccc(F)c2)[C@@](C)(O)C1,75.3
4,Cc1cccc(CN2CCOCC3(CCN(C4CCOCC4)C3)C2)c1 (configuration not stated),-35.9
5,Cc1cc(C[C@@H]2CCC[C@H]2NCc2cccc(F)c2F)on1,15.9
6,CCCN1CCC(NC(=O)c2ccnc(SCC)c2)CC1,49.7
7,COCCN(CCOC)C(=O)NC1CCCCC1,50.8
8,Cc1cc(=O)n(CC(=O)NC2CCCCC2)c2ccccc12,70.1
9,CC(=O)N1CCCCCC1C1CCN(Cc2nc(C(C)C)no2)CC1 (configuration not stated),8.11
10,CN(C)[C@H]1CN(C(=O)CCCc2ccc(F)cc2)C[C@@H]1C1CC1,28.4
11,CC(C)Cn1nccc1NC(=O)CN1CCOC(Cn2cccn2)C1 (configuration not stated),23.4
12,CN(Cc1ccccn1)C1CCCN(c2cccnn2)C1 (configuration not stated),7.12
13,Cc1noc(C)c1CN1C[C@@H](NC(=O)N(C)C)[C@H](C(C)C)C1,-9.29
14,Cc1cc(C(F)(F)F)nc(CNc2cc(C)nc3cc(C)nn23)n1,43.2
15,CS(=O)(=O)N1CCc2nc(NC(=O)Nc3c(F)cccc3F)sc2C1,9.54
16,O=C1[C@H]2CN(Cc3ccc(F)cc3)C[C@H]2CN1c1ccsc1,22.9
17,Cc1cccc(N2CCOCC3(C2)CN(c2cncnc2)C(=O)CO3)n1 (configuration not stated),33.5
18,Cc1cc(C)cc(OCCN(C)Cc2cscn2)c1,28.1
19,O=C(NCCc1cccs1)NC1CCN(c2ncccn2)CC1,-89
20,COCCN1C[C@@H]2[C@@H](OC)CCN(S(=O)(=O)c3cccnc3)[C@@H]2C1,31.1
21,Cc1cccc(NC(=O)CNC(=O)Cn2ncc(Cl)c(Cl)c2=O)c1C,5.14
22,O=C(NCc1nnc2n1CCC2)c1cn(-c2ccccc2Br)nn1,50.4

row,SMILES,INHIBITION [%]
1,CCC1=N[C@@]2(CC[C@@H]3CN(C(=O)NCc4ccccc4)C[C@@H]32)C(=O)N1,50
2,Cc1cnc(CN(C)C2CCN(Cc3nccn3C)C2)o1 (configuration not stated),13.3
3,Cc1nc(C)n(CC2CCCN2CCOc2ccccc2F)n1 (configuration not stated),-83.4
4,CCCN1CCN(Cc2cc3cc(OCC)ccc3[nH]c2=O)CC1,6.67
5,COc1ccc(OCC(=O)NS(=O)(=O)c2ccc(Cl)s2)cc1,17.7
6,Cc1cc(C)nc(N2CCC(CNC(=O)c3cnccn3)CC2)n1,-51.4
7,CCn1c(C)nnc1CN(C)C1CCN(Cc2cnc(C)cn2)C1 (configuration not stated),-7.48
8,CCC(NC(=O)C1CCN(C(=O)C2CC2)CC1)c1cn2cccnc2n1 (configuration not stated),22.9
9,CCn1ccnc1CN1CCN(CC(O)c2ccc(OC)cc2)CC1 (configuration not stated),0.8
10,CN1CCCN(C(=O)c2cc(-c3cc[nH]n3)n3ccccc23)CC1,47.5
11,Cc1ccsc1C(=O)N1CC2CC1(C(=O)NCC1CC1)C2,23.5
12,CC(C)Oc1cccc(CNC(=O)N2CCC(N3CC=CC3)C2)c1 (configuration not stated),16.1
13,Cn1ccc(C(=O)N2CCC3(CC2)CC(Nc2cnccn2)CO3)n1 (configuration not stated),-4.26
14,Cc1nc2c(c(N3CCN(c4ncccc4C(N)=O)CC3)n1)CCNC2,32.5
15,CN(Cc1ccncc1)C1COC2(CCN(Cc3cccs3)CC2)C1 (configuration not stated),4.57
16,Cn1c(C2CC2)nc2cc(NC(=O)C3CCOC3)ccc21 (configuration not stated),-5.69
17,Cc1cccc(C(=O)NC(C)CN2CCCC2=O)n1 (configuration not stated),4
18,O=C(NCCc1ccccn1)c1n[nH]c2c1CCC2,-15.9
19,O=C(Nc1ccc(-n2cccn2)cc1)N1C[C@H](O)[C@@H](N2CCOCC2)C1,44.3
20,CCc1nc(CN2CCCN(c3nn4cc(C)nc4s3)CC2)no1,85.2
21,O=C(CN1CCCC1Cn1cncn1)NCCC1=CCCCC1 (configuration not stated),27.6
22,Cc1ccc(N2CCOCC3(CCCN(c4ncc(F)cn4)C3)C2)nn1 (configuration not stated),14.6

row,SMILES,INHIBITION [%]
1,CN1[C@@H](C(=O)NCC2CC2)C[C@H]2CN(Cc3ccsc3)C[C@H]21,-14.7
2,CN(CCNC(=O)c1cccnc1)S(C)(=O)=O,30.9
3,COc1ccccc1N1CCC(CNCc2cccc(C#N)c2)C1 (configuration not stated),53.3
4,CC(NCc1ccncc1)c1ccc(N2CCN(C)CC2)c(F)c1 (configuration not stated),15.8
5,Cc1cnc(N2CCCC3(COCCN(c4ccc(C)nn4)C3)C2)nc1 (configuration not stated),52.6
6,COCCNC(=O)Cn1cc(OCc2ccccc2F)c(=O)cc1CO,10.5
7,O=C(C1CC1)N1CCC2(CCN(Cc3cccc(F)c3)CC2)CC1,-13.4
8,O=c1c2cccc(C(F)(F)F)c2ncn1CCN1CCNCC1,-100
9,CO[C@@H]1CC[C@H]2[C@H]1OCCN2CC1CC1,23.6
10,Cc1cc(C)cc(N2CCN(Cc3cccc(CCN)c3)CC2=O)c1,2.18
11,Cc1nnc(CN2CCCC2c2c(C)nn(C)c2Cl)o1 (configuration not stated),16.9
12,CCOCc1ccccc1NC(=O)NCC(C)(O)c1cccs1 (configuration not stated),0.734
13,CCN(Cc1ccncc1)Cc1cn(-c2ccccc2)nn1,5.33
14,Cc1ccc(C(=O)NCC(O)c2ccc(Cl)s2)c(=O)[nH]1 (configuration not stated),37.2
15,c1cnnc(N2CCCC2CNCc2nc(-c3ccsc3)no2)c1 (configuration not stated),27.9
16,O=C(c1ccco1)N1CCC12CCN(c1ncc(F)cn1)CC2,58
17,CC(C)[C@H](Nc1nc(C2CCCC2)nc2c1cnn2C)C(N)=O,28.5
18,Fc1ccc(C(NCc2nnc(-c3ccco3)o2)C2CCC2)cc1 (configuration not stated),82.3
19,Cc1cnc(CCNC(=O)C2CCN(S(=O)(=O)c3ccc(F)cc3)C2)s1 (configuration not stated),-21.8
20,Cc1cc(NC(=O)NCCCSc2nncn2C)no1,15
21,Cc1ncc(CN2CCc3c(nc(-c4ccccn4)[nH]c3=O)C2)n1C,31.6
22,COC(=O)c1ccc(S(=O)(=O)NCc2cccnc2N(C)C)cc1,52.7

row,SMILES,INHIBITION [%]
1,O=C(NCc1nncn1C1CC1)c1ccccc1Oc1cccnc1,-18.3
2,CCn1nc(CNC(=O)C2CCCN(C(=O)COC)C2)c2ccccc21 (configuration not stated),10.5
3,CC(C)(O)c1cn(C[C@H]2C[C@@H]3CCN2C[C@@H]3C(=O)N2CCOCC2)nn1,-0.473
4,COc1ccc(COCC(O)CNC(=O)c2cc(C)no2)cc1 (configuration not stated),5.03
5,CC(=O)NCCNC(=O)c1cc(COc2ccccc2)[nH]n1,-3.83
6,COc1ccc(OC)c(C(=O)N2CCC(Nc3cccnc3)CC2)c1,-5.08
7,COCC[C@]1(O)CCN(CC(=O)NCc2ccccn2)C[C@H]1C,25.4
8,COc1ncccc1CNC(=O)NC1CCOc2ccccc21 (configuration not stated),29.6
9,Cc1nnc(NC(=O)NC2CCCc3c2cnn3CCO)s1 (configuration not stated),38
10,CCN(C(=O)c1nc2c(s1)CCCN2S(C)(=O)=O)C(C)C,4.68
11,COc1cc2c(cc1CNC(Cc1cccs1)c1nccs1)OCCO2 (configuration not stated),36.9
12,COc1cccc(S(=O)(=O)N2C[C@@H](O)[C@H](N(C)C)C2)c1,9.98
13,Cc1cnc(-c2cccc(-c3ccn(CCCO)n3)c2)nc1N(C)C,26.8
14,COc1ccc2c(c1)OCC(CNc1cc(N)nc(SC)n1)C2 (configuration not stated),69.8
15,CCOc1ccc(S(=O)(=O)N(CCOC)Cc2ccoc2)cc1F,-17.7
16,Cc1cccc(-c2cc(C(=O)O)sn2)c1,-12.1
17,CCc1ccccc1OC1CN(C(=O)CN(C)Cc2ccncc2)C1,58.1
18,CC(C)CN1CCCC1c1ccc(C(=O)Nc2cccnc2)s1 (configuration not stated),89.6
19,CCn1c(CN2CCN(CCO)CC2)nc2c(F)cccc21,24.95
20,Cc1nc2cc(C(=O)N3CCn4c(nnc4C4CC4)C3)ccc2s1,10.9
21,Cc1cc(NC(=O)C(C)Oc2ccc3c(c2)OCO3)no1 (configuration not stated),14.6
22,Cc1c(C(=O)NCCN2C(=O)CCC2=O)sc2ccc(F)cc12,-64.6

row,SMILES,INHIBITION [%]
1,CCN(CC)CC(=O)N1CCCCC1c1nc(C)cs1 (configuration not stated),-67.3
2,COCC(C)NC(=O)CSc1ccc(F)c(Cl)c1 (configuration not stated),46.1
3,NC(=O)C1CCCN(c2ccc(CNC(=O)c3cnsn3)cc2)C1 (configuration not stated),60.5
4,Cc1cc(C(N)=O)ccc1NC(=O)N1CCN(c2cccs2)CC1,65.6
5,Fc1ccc(OCCNCCn2cccn2)cc1,0.914
6,Cc1nc(N)nc(C)c1CC(=O)N1CCCCC1c1cccc(F)c1 (configuration not stated),19.3
7,Cc1cc(=O)n2nc(Oc3ccc(F)c(F)c3)sc2n1,42.5
8,NC(=O)c1ccc(NC(=O)c2ccncc2Cl)cn1,13.8
9,Fc1ccc(N2CCOC3(COCCN(c4ncccn4)C3)C2)cc1 (configuration not stated),61.1
10,Cn1cc(CC2CCN(C(=O)NCc3cn4ccsc4n3)C2)cn1 (configuration not stated),19.7
11,CCOCC(=O)N1C[C@H]2CC[C@@H](C1)N(Cc1ccccn1)C2=O,28.7
12,Cc1c(CN2CCC(C(=O)O)(n3ccnc3)CC2)oc2ccccc12,15.1
13,Cc1nc(CN2CCO[C@@H]3CN(Cc4ccsc4)C[C@@H]3C2)cs1,22.5
14,Cc1[nH]ccc1C(=O)N(C)C1CC(=O)N(Cc2ccccc2)C1=O (configuration not stated),54.4
15,CC(=O)N1[C@H](CN(C)C)C[C@@H]2CN(C(=O)Cc3cccs3)CC[C@@H]21,-61.5
16,c1ccc2c(NC3CCc4ncnn4C3)ncnc2c1 (configuration not stated),63.8
17,CN(Cc1cc(=O)c(O)co1)C1CCCN(c2ccccc2)C1 (configuration not stated),7.93
18,O=C1CCC2(CCN(Cc3nccs3)CC2)N1Cc1ccccc1,11.4
19,COCC1CCN(c2nc(C(C)(C)C)nc3c2cnn3C)C1 (configuration not stated),50.1
